According to PubChem BioAssay (Tox21):
Records with an inconclusive call do not appear. Where a call stands in place of a potency, no number is given. Active and inactive are the calls of the source. Calls follow the shape of the full dose curve. Square brackets hold non-standard residues; d marks the D form. Peptide text beside a SMILES is read from it. * marks the point of attachment. Sta = CC(C)C[C@H](N)[C@@H](O)CC(=O)O; Isovaleryl = CC(C)CC(=O)*

Experiment: Nuclear factor erythroid 2-related factor 2/antioxidant responsive element (Nrf2/ARE) small molecule agonists: luciferase reporter gene qHTS assay in human keratinocytes (AID 1919969); also: nearly all actives have a fitted effect of over 35% in size
Conditions: KeratinoSens HaCaT ARE-luciferase, luminescence, 24 h; series mostly up to 92.4 µM
Potency is read from the fitted curve at half-maximal effect.

Row | Structure (SMILES) | Potency
1 | CS(=O)(=O)c1ccc(-c2cn3ccccc3n2)cc1 | 33.5 µM (active)
2 | Cc1ccc(Cl)c(OCC(O)CNC(C)(C)C)c1 (configuration not stated) | inactive
3 | C=CCCCC | inactive
4 | CC(C)C[C@H](NC(=O)[C@H](CCc1ccccc1)NC(=O)CN1CCOCC1)C(=O)N[C@@H](Cc1ccccc1)C(=O)N[C@@H](CC(C)C)C(=O)[C@@]1(C)CO1 | 0.106 µM (active)
5 | COc1ccc([C@@H]2Sc3ccccc3N(CCN(C)C)C(=O)[C@@H]2OC(C)=O)cc1 | inactive
6 | CCCCCC(C)N (configuration not stated) | inactive
7 | O=C(Nc1cccc2c(=O)cc(-c3nn[nH]n3)oc12)c1ccc(OCCCCc2ccccc2)cc1 | inactive
8 | CC(C)CC(=O)N[C@H](C(=O)N[C@H](C(=O)N[C@@H](CC(C)C)[C@@H](O)CC(=O)N[C@@H](C)C(=O)N[C@@H](CC(C)C)[C@@H](O)CC(=O)O)C(C)C)C(C)C (Isovaleryl-VV[Sta]A[Sta]-OH) | inactive
9 | CCC(=O)O[C@]1(C(=O)SCF)[C@H](C)C[C@H]2[C@@H]3C[C@H](F)C4=CC(=O)C=C[C@]4(C)[C@@]3(F)[C@@H](O)C[C@@]21C | inactive
10 | CC(C)(C)N | inactive
11 | CCCCCCCCCCCCCCC1CO1 (configuration not stated) | inactive
12 | O=[N+]([O-])c1c(Cl)cc(Cl)cc1Cl | inactive
13 | COc1cc2nc(N3CCN(C(=O)C4CCCO4)CC3)nc(N)c2cc1OC (configuration not stated) | inactive
14 | CC(Cl)C(Cl)Cl (configuration not stated) | inactive
15 | CCC(C(=O)O)c1ccc(N2Cc3ccccc3C2=O)cc1 (configuration not stated) | inactive
16 | O=C(O)C1CCC1 | inactive
17 | CC(=O)Nc1ccccc1C | inactive
18 | Cc1ccc(C(=O)Oc2ccc(C(O)CNC(C)(C)C)cc2OC(=O)c2ccc(C)cc2)cc1 (configuration not stated) | inactive
19 | CCC(C)(CCCC(C)C)OC(C)=O (configuration not stated) | inactive

Row | Structure (SMILES) | Potency
20 | COC(=O)[C@@H]1[C@H]2C[C@H]3c4[nH]c5ccccc5c4CCN3C[C@@H]2CC[C@@H]1O | inactive
21 | O=C(COCCOCCOCC(=O)Nc1c(I)cc(I)c(C(=O)O)c1I)Nc1c(I)cc(I)c(C(=O)O)c1I | inactive
22 | c1ccc(CN(CC2=NCCN2)c2ccccc2)cc1 | inactive
23 | CCCCCCCCCC[N+](C)(C)[O-] | inactive
24 | CO[Si](CCC1CCC2OC2C1)(OC)OC (configuration not stated) | inactive
25 | CC(C)Oc1ccccc1O | inactive
26 | O=C(CCC1CCN(Cc2ccccc2)CC1)c1ccc2c(c1)NCCCC2 | inactive
27 | Cc1c[nH]c2ccccc12 | inactive
28 | C/C=C/C(=O)CC | 10.5 µM (active)
29 | CCOC(=O)Nc1ccc(NCc2ccc(F)cc2)nc1N | inactive
30 | CCCCCCCCCCCCCC(=O)OCC | inactive
31 | C[Si](C)(CCCN)O[Si](C)(C)CCCN | inactive
32 | COCC(=O)Nc1c(I)c(C(=O)NCC(O)CO)c(I)c(C(=O)N(C)CC(O)CO)c1I (configuration not stated) | inactive
33 | COc1ccc2c(c1OC)C(=O)O[C@@H]2[C@H]1c2c(cc3c(c2OC)OCO3)CCN1C | inactive
34 | CCOC(=O)CC | inactive
35 | OCCC(O)CO (configuration not stated) | inactive
36 | CC(C)(C#N)Nc1nc(Cl)nc(NC2CC2)n1 | inactive
37 | C=C(C)C(=O)OCC(C)(C)COC(=O)C(=C)C | inactive
